Results taken from ChEMBL document CHEMBL3988442, “University of Dundee, Small-Polar-MMV Screening Library” (2021).
For some assays here: Entries with a potency or affinity are not part of this list.

Key:
Parameters in all cases: scale not given: direction of the effect not stated beside the values
[1] = target: Protein translocase subunit SecA (Escherichia coli (strain K12)) (UniProt P10408); experiment: Assay to Identify E. coli SecA ATPase Inhibitors; type: functional; conditions: 30 µM
[2] = target: T1, Ubiquitin-activating enzyme e1, putative (Leishmania donovani (strain BPK282A1)) (UniProt E9BSI1); experiment: Leishmania donovani Ubiquitin Activating Enzyme (LdE1); type: functional; conditions: 30 µM
T1 sequence (whole entry): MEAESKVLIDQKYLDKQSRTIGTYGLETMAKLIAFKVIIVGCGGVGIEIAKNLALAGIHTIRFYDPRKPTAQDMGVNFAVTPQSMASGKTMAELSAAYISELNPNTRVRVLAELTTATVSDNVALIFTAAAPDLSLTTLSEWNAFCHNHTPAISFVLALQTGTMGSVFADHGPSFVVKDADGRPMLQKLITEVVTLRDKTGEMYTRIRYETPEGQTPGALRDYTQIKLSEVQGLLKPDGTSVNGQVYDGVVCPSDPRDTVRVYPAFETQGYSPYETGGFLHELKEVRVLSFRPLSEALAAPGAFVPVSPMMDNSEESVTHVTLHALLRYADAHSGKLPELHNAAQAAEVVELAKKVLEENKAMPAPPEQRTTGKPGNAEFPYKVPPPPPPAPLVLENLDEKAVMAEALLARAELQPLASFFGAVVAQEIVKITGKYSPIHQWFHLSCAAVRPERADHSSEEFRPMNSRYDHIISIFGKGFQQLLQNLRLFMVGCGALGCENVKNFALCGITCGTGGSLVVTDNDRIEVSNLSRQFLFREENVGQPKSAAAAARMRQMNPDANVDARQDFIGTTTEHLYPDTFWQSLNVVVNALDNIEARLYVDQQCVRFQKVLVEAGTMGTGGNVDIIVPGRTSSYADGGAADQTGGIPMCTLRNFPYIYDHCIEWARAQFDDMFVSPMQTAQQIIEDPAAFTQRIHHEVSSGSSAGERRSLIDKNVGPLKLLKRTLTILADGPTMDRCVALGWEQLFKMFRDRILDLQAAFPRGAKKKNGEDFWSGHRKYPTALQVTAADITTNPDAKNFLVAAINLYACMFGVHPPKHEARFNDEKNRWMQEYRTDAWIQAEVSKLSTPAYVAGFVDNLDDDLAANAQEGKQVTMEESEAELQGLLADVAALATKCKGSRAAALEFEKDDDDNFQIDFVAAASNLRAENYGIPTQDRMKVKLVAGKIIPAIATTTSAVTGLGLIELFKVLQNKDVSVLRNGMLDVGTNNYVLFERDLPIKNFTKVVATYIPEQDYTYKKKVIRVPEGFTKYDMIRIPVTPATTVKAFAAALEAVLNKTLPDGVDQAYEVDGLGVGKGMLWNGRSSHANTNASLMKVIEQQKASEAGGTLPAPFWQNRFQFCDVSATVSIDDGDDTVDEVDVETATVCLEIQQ

[3] = target: AMP-activated protein kinase, AMPK (Homo sapiens) (UniProt P54646+O43741+P54619+Q9UGJ0+Q9Y478+Q13131+Q9UGI9); experiment: AMP-dependent Kinase enzyme assay. An in vitro enzyme assay that detects ADP turnover that is directly proportional to AMPK activity. This uses naive AMPK that is activated during the assay with MK-8722; type: functional; conditions: 30 µM
[4] = target: Sialic acid-binding Ig-like lectin 9 (Homo sapiens) (UniProt Q9Y336); experiment: Hs-Siglec9 ALPHAscreen SOP 20170721; conditions: 10 µM
Sialic acid-binding Ig-like lectin 9 (Homo sapiens), sequence (Q9Y336 whole entry): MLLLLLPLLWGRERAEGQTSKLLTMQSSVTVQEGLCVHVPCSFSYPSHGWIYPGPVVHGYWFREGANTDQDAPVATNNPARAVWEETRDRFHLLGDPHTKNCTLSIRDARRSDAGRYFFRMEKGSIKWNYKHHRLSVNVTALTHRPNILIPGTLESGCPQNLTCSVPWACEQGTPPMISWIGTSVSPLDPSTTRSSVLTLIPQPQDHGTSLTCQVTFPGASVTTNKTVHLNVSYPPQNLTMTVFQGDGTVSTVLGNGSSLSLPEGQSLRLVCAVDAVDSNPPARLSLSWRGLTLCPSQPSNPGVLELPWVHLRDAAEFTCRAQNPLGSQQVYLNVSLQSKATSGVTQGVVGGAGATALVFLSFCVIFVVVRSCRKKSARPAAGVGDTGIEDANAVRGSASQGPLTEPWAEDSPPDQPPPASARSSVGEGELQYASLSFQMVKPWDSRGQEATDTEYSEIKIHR

Trypanosoma cruzi = experiment: Trypanosoma cruzi phosphomannomutase and mannose-1-phosphate guanylyltransferase assay; type: functional; conditions: 10 µM
[5] = target: T2, Arginase-2, mitochondrial (Homo sapiens) (UniProt P78540); experiment: in vitro enzyme assay to detect the production of urea directly proportional to the activity of Arginase II; type: functional; conditions: 33.3 µM; note: in the data most compounds retested in dose-response had high values
T2 sequence (whole entry): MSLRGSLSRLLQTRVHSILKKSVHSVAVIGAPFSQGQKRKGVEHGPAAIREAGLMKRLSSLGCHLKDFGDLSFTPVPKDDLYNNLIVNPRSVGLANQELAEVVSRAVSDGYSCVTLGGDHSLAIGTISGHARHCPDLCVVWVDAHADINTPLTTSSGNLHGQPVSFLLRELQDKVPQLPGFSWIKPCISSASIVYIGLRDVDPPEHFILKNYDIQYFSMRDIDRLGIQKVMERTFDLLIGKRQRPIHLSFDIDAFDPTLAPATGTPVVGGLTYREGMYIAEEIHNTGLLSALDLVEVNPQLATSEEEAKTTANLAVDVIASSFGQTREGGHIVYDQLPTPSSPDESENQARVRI

[6] = target: T3, Proteasome subunit beta (Trypanosoma cruzi) (UniProt O96673); experiment: Trypanosoma cruzi proteasome chymotrypsin-like activity (TcProtChymo) assay.; note: in the data most compounds retested in dose-response had high values; type: functional; conditions: 9.37 µM
T3 sequence (whole entry): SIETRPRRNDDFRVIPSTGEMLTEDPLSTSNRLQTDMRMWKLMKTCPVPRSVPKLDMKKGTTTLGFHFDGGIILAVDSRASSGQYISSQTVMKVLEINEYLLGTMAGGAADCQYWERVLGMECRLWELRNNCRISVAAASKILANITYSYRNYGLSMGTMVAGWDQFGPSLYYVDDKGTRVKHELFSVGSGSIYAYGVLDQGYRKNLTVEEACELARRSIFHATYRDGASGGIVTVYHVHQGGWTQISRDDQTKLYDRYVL

Homo sapiens = species: Homo sapiens; experiment: To identify inhibition of the IFN signalling (Jak-Stat) pathway via expression of an eGFP reporter gene under the control of an IFN-stimulated response element (ISRE) containing MxA promoter.; type: functional; conditions: 30 µM
[7] = target: T4, Tyrosyl-tRNA synthetase, putative (Trypanosoma cruzi (strain CL Brener)) (UniProt Q4DSP6); experiment: Trypanosoma cruzi tyrosyl tRNA synthetase (TcYRS) _High Tyrosine SOP; type: functional; conditions: 30 µM; note: in the data most compounds retested in dose-response had high values
T4 sequence (whole entry): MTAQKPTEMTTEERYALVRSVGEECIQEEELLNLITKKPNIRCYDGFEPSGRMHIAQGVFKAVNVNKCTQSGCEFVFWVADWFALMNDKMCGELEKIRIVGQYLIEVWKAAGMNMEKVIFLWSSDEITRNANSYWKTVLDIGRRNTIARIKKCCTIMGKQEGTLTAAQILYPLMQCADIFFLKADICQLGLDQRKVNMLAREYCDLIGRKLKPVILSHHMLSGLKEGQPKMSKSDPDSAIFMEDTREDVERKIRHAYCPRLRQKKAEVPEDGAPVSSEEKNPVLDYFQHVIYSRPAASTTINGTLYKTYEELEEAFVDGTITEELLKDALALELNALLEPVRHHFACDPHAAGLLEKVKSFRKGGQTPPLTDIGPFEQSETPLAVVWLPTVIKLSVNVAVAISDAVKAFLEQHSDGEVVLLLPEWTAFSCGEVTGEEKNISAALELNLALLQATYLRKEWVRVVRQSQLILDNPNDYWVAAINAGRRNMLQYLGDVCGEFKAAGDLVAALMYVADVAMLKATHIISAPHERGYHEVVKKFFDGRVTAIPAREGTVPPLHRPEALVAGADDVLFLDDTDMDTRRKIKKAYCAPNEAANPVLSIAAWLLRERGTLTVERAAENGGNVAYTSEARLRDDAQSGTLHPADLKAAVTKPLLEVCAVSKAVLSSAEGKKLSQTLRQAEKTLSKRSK

[8] = target: T4, Tyrosyl-tRNA synthetase, putative (Trypanosoma cruzi (strain CL Brener)); experiment: Trypanosoma cruzi tyrosyl tRNA synthetase (TcYRS) SOP; type: functional; conditions: 30 µM
[9] = target: Chromo domain-containing protein 1 (Saccharomyces cerevisiae (strain ATCC 204508 / S288c) (Baker's yeast)) (UniProt P32657); experiment: ScCHD-1 Enzyme Inhibition Assay; type: functional; conditions: 30 µM; note: in the data most compounds retested in dose-response had high values
Chromo domain-containing protein 1 (Saccharomyces cerevisiae (strain ATCC 204508 / S288c) (Baker's yeast)), sequence (P32657 whole entry, the tested form may be a part): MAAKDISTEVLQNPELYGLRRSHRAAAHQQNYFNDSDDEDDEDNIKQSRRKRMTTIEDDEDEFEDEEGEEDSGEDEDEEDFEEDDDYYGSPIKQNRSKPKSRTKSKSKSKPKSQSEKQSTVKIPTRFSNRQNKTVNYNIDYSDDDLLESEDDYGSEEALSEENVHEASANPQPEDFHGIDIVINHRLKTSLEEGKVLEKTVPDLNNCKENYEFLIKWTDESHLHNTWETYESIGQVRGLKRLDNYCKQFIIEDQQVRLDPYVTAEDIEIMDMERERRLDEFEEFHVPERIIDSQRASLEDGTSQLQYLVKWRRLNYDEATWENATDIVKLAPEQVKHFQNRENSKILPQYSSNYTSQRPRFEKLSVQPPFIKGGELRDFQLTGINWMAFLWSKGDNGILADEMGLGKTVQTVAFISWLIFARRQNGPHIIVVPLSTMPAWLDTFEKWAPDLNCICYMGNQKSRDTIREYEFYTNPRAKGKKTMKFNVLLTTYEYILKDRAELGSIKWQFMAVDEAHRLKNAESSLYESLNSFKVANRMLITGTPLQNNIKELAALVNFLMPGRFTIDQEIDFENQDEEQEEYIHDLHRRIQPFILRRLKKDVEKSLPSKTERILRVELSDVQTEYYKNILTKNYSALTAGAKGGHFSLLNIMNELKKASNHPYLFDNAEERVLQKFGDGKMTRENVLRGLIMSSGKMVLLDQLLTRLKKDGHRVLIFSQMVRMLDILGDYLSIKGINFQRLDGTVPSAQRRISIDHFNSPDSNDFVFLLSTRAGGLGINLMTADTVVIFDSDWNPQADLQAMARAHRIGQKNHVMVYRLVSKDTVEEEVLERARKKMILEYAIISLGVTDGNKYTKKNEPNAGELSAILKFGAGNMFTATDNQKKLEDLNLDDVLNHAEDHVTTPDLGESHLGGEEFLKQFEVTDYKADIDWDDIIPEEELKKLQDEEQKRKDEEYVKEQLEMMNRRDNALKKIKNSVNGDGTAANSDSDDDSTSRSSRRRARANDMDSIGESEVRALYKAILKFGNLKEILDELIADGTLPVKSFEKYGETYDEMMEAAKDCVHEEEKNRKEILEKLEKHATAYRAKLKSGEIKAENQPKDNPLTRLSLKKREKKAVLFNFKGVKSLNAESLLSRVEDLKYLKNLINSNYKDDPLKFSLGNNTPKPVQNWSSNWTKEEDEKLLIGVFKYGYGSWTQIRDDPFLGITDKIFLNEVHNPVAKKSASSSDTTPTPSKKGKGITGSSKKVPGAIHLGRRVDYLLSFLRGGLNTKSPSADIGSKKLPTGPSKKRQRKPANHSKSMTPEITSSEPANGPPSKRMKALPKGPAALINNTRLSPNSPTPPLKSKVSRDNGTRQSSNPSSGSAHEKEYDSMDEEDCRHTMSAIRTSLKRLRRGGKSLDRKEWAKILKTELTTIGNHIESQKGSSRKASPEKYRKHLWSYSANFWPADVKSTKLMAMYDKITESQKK

Protein translocase subunit SecA (Escherichia coli (strain K12)), sequence (P10408 whole entry): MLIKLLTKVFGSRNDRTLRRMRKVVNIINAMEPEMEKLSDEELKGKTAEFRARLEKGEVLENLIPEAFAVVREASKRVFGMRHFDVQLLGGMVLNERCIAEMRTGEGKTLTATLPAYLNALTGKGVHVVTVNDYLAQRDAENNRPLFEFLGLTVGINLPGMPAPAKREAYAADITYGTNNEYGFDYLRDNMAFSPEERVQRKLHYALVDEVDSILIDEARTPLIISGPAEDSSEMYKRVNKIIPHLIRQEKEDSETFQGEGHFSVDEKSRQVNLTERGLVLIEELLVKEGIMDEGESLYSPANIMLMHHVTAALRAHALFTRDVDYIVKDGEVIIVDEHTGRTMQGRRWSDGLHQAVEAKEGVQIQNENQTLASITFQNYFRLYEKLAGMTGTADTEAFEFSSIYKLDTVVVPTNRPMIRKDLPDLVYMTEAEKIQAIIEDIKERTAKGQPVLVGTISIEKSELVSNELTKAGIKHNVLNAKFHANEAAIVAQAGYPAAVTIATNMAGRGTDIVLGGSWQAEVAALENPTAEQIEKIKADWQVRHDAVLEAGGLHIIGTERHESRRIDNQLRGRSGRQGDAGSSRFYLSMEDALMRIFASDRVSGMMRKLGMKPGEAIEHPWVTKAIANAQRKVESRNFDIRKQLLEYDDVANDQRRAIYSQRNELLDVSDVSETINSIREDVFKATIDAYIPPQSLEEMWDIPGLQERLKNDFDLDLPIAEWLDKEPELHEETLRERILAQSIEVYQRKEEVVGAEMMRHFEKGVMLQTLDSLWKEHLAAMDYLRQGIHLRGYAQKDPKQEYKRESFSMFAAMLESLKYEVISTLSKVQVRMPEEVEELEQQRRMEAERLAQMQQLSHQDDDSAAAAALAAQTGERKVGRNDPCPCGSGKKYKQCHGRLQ

| Structure (SMILES) | Percent Effect [1] | Percent Effect [2] | Percent Effect [3] | Percent Effect [4] | Percent Effect (Trypanosoma cruzi) | Percent Effect [5] | Percent Effect [6] | Percent Effect (Homo sapiens) | Percent Effect [7] | Percent Effect [8] | Percent Effect [9] |
| --- | --- | --- | --- | --- | --- | --- | --- | --- | --- | --- | --- |
| CCc1cc(N2CCSCC2)n2nc(C)c(C)c2n1 | -2.37% | 5.33% | 2.1% | 4.26% | -4.97% | 1.04% | 26.7% | 15.8% | -2.73% | 6.17% | -6.13% |
| O=C(NC1CC(=O)N(Cc2cccc(F)c2)C1)c1ccncc1 (stereo unspecified) | -2.44% | -8.11% | 4.25% | -3.94% | -1.93% | -0.476% | 10.7% | 1.72% | 1.59% | 4.88% | 0.971% |
| COc1ncccc1CNc1cc(N2CCCC2CO)ncn1 (stereo unspecified) | -1.73% | 2.6% | -6.5% | 5.75% | 3.75% | -8.54% | 13.3% | 20.9% | 3.88% | 12.2% | -10.4% |
| Cn1c(C(F)(F)F)nn(CCNC(=O)CSCc2ccccc2)c1=O | -3.49% | 8.22% | 2.99% | 4.38% | 4.7% | 5% | 4.79% | 14.2% | 4.3% | 15% | -4.6% |
| CSCc1nc(C(C)(C)NC(=O)OC(C)(C)C)no1 | -2.5% | 2.67% | -2.2% | 1.89% | 7.3% | -2.08% | 9.07% | -12.6% | -0.546% | 1.24% | 107% |
| COC(=O)c1ccc(S(=O)(=O)NCc2cccnc2N(C)C)cc1 | -2.49% | 17.7% | 0.13% | -11% | -8.59% | -4.18% | 4.67% | 66.2% | -16.3% | 16.5% | -6.7% |
| COCCn1ccnc1C1CCCN(C(=O)CSCC2CC2)C1 (stereo unspecified) | -1.08% | 6.94% | -7.23% | -0.00565% | 4.37% | 0% | 19.1% | 1.07% | 3.16% | 7.69% | -0.19% |
| Cc1cnc(C)c(N2CCN(Cc3ccc(-c4cc[nH]n4)o3)CC2)n1 | -0.779% | 10.7% | -20.1% | 21.3% | 5.94% | 7.29% | 22.7% | 32% | 7.1% | 16.1% | -4.34% |
| CC(CNC(=O)N1CCN(CC(F)F)CC1)Cc1cccs1 (stereo unspecified) | -7.32% | 2.7% | 3.08% | 1.71% | -1.17% | 2.08% | 6.34% | -5.03% | 8.91% | 1.22% | -2.29% |
| CC(=O)NCCNC(=O)c1sc(-c2ccc(Cl)s2)nc1C | -6.51% | 10.8% | 5.52% | -4.05% | -5.29% | 1.29% | 4.67% | 11.1% | 0.99% | -79.3% | -0.599% |
| O=C(CN(C1=NCCCC1)c1ccccc1)c1ccccc1 | -3.17% | -2.63% | 3.38% | -3.96% | -3.21% | -7.1% | 7.96% | -2.85% | -3.19% | -10.4% | -5.81% |
| CC(=O)N1CC(=O)N(c2cnn(C)c2)CC12CCN(CC1CC1)C2 (stereo unspecified) | -2.91% | 0% | 1.91% | 0.306% | -3.52% | 1.67% | 0.423% | -7.14% | 4.95% | 1.22% | -0.193% |
| Cc1nc(CN2CCCC(NCCOc3ccccc3)C2)no1 (stereo unspecified) | -2.53% | 2.53% | -4.3% | -3.12% | -1.98% | 2.28% | 28.9% | -12.5% | 2.46% | -1.27% | -6.02% |
| Cc1cc(C)nc(Nc2cccc(C3CCCN(C)C3)n2)n1 (stereo unspecified) | -4.27% | 1.35% | 9.63% | -3.78% | 2.77% | -3.94% | 4.68% | -3.42% | 2.15% | 6.49% | -16.2% |
| CC(C)NC(=O)N1CCN(C(=O)N(C)C)CC2(CC(=O)N(C)C2)C1 (stereo unspecified) | -3.05% | 13.5% | -4.22% | 1.04% | 1.56% | 6.25% | 18.5% | 7.62% | 8.91% | 13.4% | -7.18% |
| O=C(NCCNc1ccc(C(F)(F)F)cn1)c1ccc(Br)cc1F | -3.12% | 10.4% | 7.24% | -16.8% | -5.39% | -2.74% | 11.9% | 6.29% | 3.81% | 14.1% | -26.3% |
